From PubChem BioAssay (NCATS) come the findings set out here.

Each structure is given as a SMILES string. Results filed as inconclusive are left out. Activity calls are given as the source filed them. The call rests on the fitted dose curve; in most records, active means well fitted cell-killing curve with a large enough effect; inconclusive means small, poorly fitted or top-dose-only effect; inactive means no such curve, though single readings can be large or run the other way. Non-standard residues stand in square brackets, D forms with d. Residues, ends and D or L forms follow the SMILES beside them. *: point of attachment. Nva = CCC[C@H](N)C(=O)O; Cbz = O=C(OCc1ccccc1)*
On the % scale 0 is the no-effect control and ±100 the full control effect; potency means the concentration at half of the fitted maximal effect.

The nature of the test: qHTS of pediatric cancer cell lines to identify multiple opportunities for drug repurposing: Confirmatory screen for TC32 cells (AID 1347118).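 Further: cells exposed to compound for 48 h before the read; nearly all actives have a fitted effect of over 65% in size.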 Particulars: TC32 Ewing sarcoma cells viability qHTS; series mostly up to 45.9 µM; activity change, negative = cytotoxicity: at the top concentration. The text has this: Drug repurposing or repositioning has been offered as a strategy for drug development in oncology programs. This approach has special potential for childhood cancers and other rare or orphan diseases, where the expected return on new drug development has been a disincentive to pharmaceuticals.
In this project we exploit the poly-pharmacology of drugs to discover new indications via phenotypic screening of a panel of 19 well-characterized cell lines derived from solid tumors seen in children and adolescents. The goal is to identify approved drugs with previously unrecognized anticancer properties that has the potential to reveal new mechanisms and biological processes involved in carcinogenesis or drug resistance. We employed a titration-based paradigm (quantitative high-throughput screening or qHTS), where all compounds were tested at multiple concentrations for their effect on cell viability. Concentration-response curves (CRCs) were derived directly from the primary screen, and both potency and efficacy values were used to identify compounds with robust bioactivity profiles. We screened the NIH Chemical Genomics Center (NCGC) Pharmaceutical Collection (NPC) and Mechanism Interrogation Plate (MIPE) small molecule collections of approved and investigational compounds against these cell lines; and measured metabolically active cells after 48 hours of compound treatment as a proxy for cell viability.
Assay Submitter: Nathalia J. Martinez, National Center for Advancing Translational Sciences, National Institutes of Health, Rockville, MD, USA; email: natalia.martinez@nih.gov
[1] Shen, M et al. Quantitative high-throughput phenotypic screening of pediatric cancer cell lines identifies multiple opportunities for drug repurposing. Oncotarget 2017 Dec 19;9(4):4758-4772. PMID 29435139.
The cells were obtained from University of North Carolina (UNC), Pediatric Preclinical Testing Program (PPT), and Coriell Institute (CI).
qHTS cell viability assay:
Cells were assayed in growth media at a density of 500-1,000 cells/well. Five microliters of cells were dispensed into 1,536-well, white, solid-bottom, TC-treated plates (Greiner Bio One) using a multidrop dispenser and incubated at 37 degrees C, 5% CO2, under a humidified atmosphere for 5 hours. Twenty-three nanoliters of compounds and controls (neutral control DMSO or positive control bortezomib at final concentration of 2.3 uM) were subsequently transferred by Kalypsys pintool. For primary screens, the MIPE collection was tested at 11-point dilutions (final concentrations range from 0.78 nM to 46 µM) and the NPC collection at 8-point dilutions (final concentrations range from 0.59 nM to 46 µM). Compounds tested in follow-up screens were assayed at 11-point dilutions. Cells were incubated for 48 hours, followed by addition of 3 uL of CellTiter-Glo (Promega). After a 15min incubation at room temperature, samples were analyzed for luminescence intensity using a ViewLux High-throughput CCD imager equipped with clear filters.
(qHTS replaces the single test concentration by a dilution series.)
Consider `C=CC(=O)N1CCc2ccc(-n3c(=O)ccc4cnc5ccc(-c6cnn(C)c6)cc5c43)cc21`, for which the Potency was 5220 nM (active). Still for that read-out and setting: the figure for `COc1ccc(S(=O)(=O)Nc2cccnc2Nc2ccc(O)cc2)cc1` is 737 nM (active); for `COc1ccc2c(c1OC)C(=O)OC2[C@H]1c2c(cc3c(c2OC)OCO3)CCN1C` (stereo not given in full) it is 2930 nM (active).

Turning to `CCc1cc(C(C)=NOCc2ccc(C3CCCCC3)c(C(F)(F)F)c2)ccc1CN1CC(C(=O)O)C1`, the Potency was 9270 nM (active). Take `Cc1cc(Nc2ncc3c(n2)N(C)C(=O)N(c2cc(NC(=O)c4cccc(C(F)(F)F)c4)ccc2C)C3)n(C)n1`: the Potency was 329 nM (active). The same measure, in the same setting: the figure for `COc1cc([C@@H]2c3cc4c(cc3[C@@H](O[C@@H]3O[C@@H]5CO[C@@H](c6cccs6)O[C@@H]5[C@H](O)[C@@H]3O)[C@H]3COC(=O)[C@H]23)OCO4)cc(OC)c1O` is 131 nM (active). Same read-out and setting: the figure for `Cc1ncc(-c2ccnc(Nc3ccc(S(C)(=O)=O)cc3)n2)n1C(C)C` is 4650 nM (active); for `CC(=O)O[C@@]12CO[C@H]1C[C@H](O)[C@@]1(C)C(=O)[C@H](O)C3=C(C)[C@@H](OC(=O)C(O)[C@@H](NC(=O)OC(C)(C)C)c4ccccc4)C[C@@](O)([C@@H](OC(=O)c4ccccc4)[C@@H]21)C3(C)C` (stereo not given in full) it is 5.9 nM (active). Turning to `CC(=O)NCC(=O)N1[C@H]2CC[C@H]1c1cc(Nc3ncc(C(F)(F)F)c(NC4CCC4)n3)ccc12`, the Potency was 46.5 nM (active). Take `Cn1cnc(=N)c2[nH]cnc21`: the “activity change, negative = cytotoxicity” value was 1.89% (inactive). As to `CC(N[C@H]1CCCC[C@H]1NC(=O)c1ccc(Cl)cc1)c1cccc2ccccc12` (stereo not given in full), the Potency is 5850 nM (active).

In the case of `COc1cccc2c1C(=O)c1c(O)c3c(c(O)c1C2=O)C[C@@](O)(C(=O)CO)C[C@@H]3O[C@H]1C[C@H](N)[C@H](OC2CCCCO2)[C@H](C)O1` (stereo not given in full), the Potency is 465 nM (active). Still for that read-out and setting: the figure for `CC(C)N1[N]C(=C2C=c3cc(O)ccc3=N2)c2c(N)ncnc21` is 1170 nM (active). Same read-out and setting: the figure for `Oc1ccc(-c2ccc(-c3cc(Nc4cccc(CNC5CC5)c4)n[nH]3)cc2)c(O)c1` is 2330 nM (active); for `CCC[C@@H](C=O)NC(=O)[C@H](CC(C)C)NC(=O)[C@H](CC(C)C)NC(=O)OCc1ccccc1` (Cbz-Leu-Leu-[Nva]-aldehyde) it is 1470 nM (active). Still for that read-out and setting: the figure for `O=C(C=CC#Cc1cccc(NS(=O)(=O)c2ccccc2)c1)NO` is 737 nM (active); for `NC(=O)Nc1cc(-c2ccc(CN3CCOCC3)cc2)sc1C(N)=O` it is 414 nM (active).

In the case of `C=CC(=O)Nc1cccc(Nc2nc(NC3CCC(N(C)C)CC3)nc3c2ncn3C(C)C)c1` (stereo not given), the Potency is 657 nM (active). On to `N#Cc1c(C2CCNCC2)cc(-c2c(O)cccc2OCC2CC2)nc1N`, for which the “activity change, negative = cytotoxicity” value was -14.1% (inactive).

Take `COc1ccc(C[C@@H](C)[C@@H](C)Cc2ccc(OC)c(OC)c2)cc1OC`: the Potency is 4140 nM (active). The same measure, in the same setting: with `COC[C@H](NC(=O)c1cnc(C)s1)C(=O)N[C@@H](COC)C(=O)N[C@@H](Cc1ccccc1)C(=O)[C@@]1(C)CO1` the figure was 165 nM (active); with `N#CNC(=NCCCCCCOc1ccc(Cl)cc1)Nc1ccncc1`, 4.1 nM (active); with `CC(C)(N)c1ccc(-c2nc3ccccc3nc2-c2ccccc2)cc1`, 1470 nM (active). Still for that read-out and setting: with `O=C(Nc1cc2cc[nH]c2cn1)c1ccccc1` the figure was 1850 nM (active). On the same count and under the same terms, with `COc1cc(C=CC(=O)CC(=O)C=Cc2ccc(O)c(OC)c2)ccc1O` the figure was 9550 nM (active). With `C[N+](C)([O-])CCNc1ccc(NCC[N+](C)(C)[O-])c2c1C(=O)c1c(O)ccc(O)c1C2=O`, the Potency is 4140 nM (active).

Consider `CC(=O)ON=C1C(c2c(O)[nH]c3cc(Br)ccc23)=Nc2ccccc21`, for which the Potency was 16500 nM (active). The same measure, in the same setting: with `COc1cc(O)c2c(c1)C1OC1C[C@H](O)[C@H](O)C(=O)C=CC[C@H](C)OC2=O` (stereo not given in full) the figure was 9270 nM (active); with `COc1cc(C[C@@H](CO)[C@H](CO)Cc2ccc(O)c(OC)c2)ccc1O`, 9270 nM (active); with `CC(=O)[C@]1(O)Cc2c(O)c3c(c(O)c2[C@@H](O[C@H]2C[C@H](N)[C@@H](O)[C@H](C)O2)C1)C(=O)c1ccccc1C3=O`, 293 nM (active). For `O=S(=O)(O)CCSSCCS(=O)(=O)O`, the “activity change, negative = cytotoxicity” value was 1.66% (inactive). On the same count and under the same terms, the figure for `COC(=O)[C@@H]1[C@H]2C[C@@H]3c4[nH]c5ccccc5c4CCN3C[C@@H]2CC[C@@H]1O` is -2.71% (inactive). For `N#Cc1c(NC(=O)c2cccc3ccccc23)sc2c1CCCC2`, the Potency is 233 nM (active). The same measure, in the same setting: with `CC(C)C[C@@H](C=O)NC(=O)[C@H](CC(C)C)NC(=O)[C@H](CC(C)C)NC(=O)OCc1ccccc1` (Cbz-Leu-Leu-Leu-aldehyde) the figure was 827 nM (active); with `NC(=O)Nc1sc(-c2ccc(F)cc2)cc1C(N)=O`, 5220 nM (active).

Consider `CCS(=O)(=O)Nc1ccc2[nH]c(O)c(C(=Nc3ccc(CN4CCCCC4)cc3)c3ccccc3)c2c1`, for which the Potency is 41.4 nM (active). On the same count and under the same terms, with `Nc1nc2c(c(=O)[nH]1)N(C=O)[C@H](CNc1ccc(C(=O)N[C@@H](CCC(=O)O)C(=O)O)cc1)CN2` the figure was 10400 nM (active); with `C[C@@H](Oc1ccc2[nH]nc(C=Cc3cnn(CCO)c3)c2c1)c1c(Cl)cncc1Cl`, 2330 nM (active). On the same count and under the same terms, with `Cc1cnc(Nc2ccc(CN3CCOCC3)cc2)nc1Nc1cccc(S(=O)(=O)NC(C)(C)C)c1` the figure was 3290 nM (active); with `CNC(=O)c1cccc(-c2ccc3c(N4CCOC[C@H]4C)nc(N4CCOC[C@H]4C)nc3n2)c1`, 737 nM (active).
